Test results reported in the supplement of paper PMC3334620.
Over roughly 33,000 sequences, “E-score (-0.5 to 0.5)” has its median near -0.012; the highest 2% begin near 0.29. What follows is part of a selection rich in the highest values, with near analogues and random picks from the rest.

These sequences were tested against T1, Ybr033w (UniProt P38073) (assay: PBM E-score (8-mer binding enrichment) (E-score (-0.5 to 0.5)); higher = stronger / more preferred TF binding). Conditions: protein concentration: 200 nM; construct: GST-full length.
T1 sequence: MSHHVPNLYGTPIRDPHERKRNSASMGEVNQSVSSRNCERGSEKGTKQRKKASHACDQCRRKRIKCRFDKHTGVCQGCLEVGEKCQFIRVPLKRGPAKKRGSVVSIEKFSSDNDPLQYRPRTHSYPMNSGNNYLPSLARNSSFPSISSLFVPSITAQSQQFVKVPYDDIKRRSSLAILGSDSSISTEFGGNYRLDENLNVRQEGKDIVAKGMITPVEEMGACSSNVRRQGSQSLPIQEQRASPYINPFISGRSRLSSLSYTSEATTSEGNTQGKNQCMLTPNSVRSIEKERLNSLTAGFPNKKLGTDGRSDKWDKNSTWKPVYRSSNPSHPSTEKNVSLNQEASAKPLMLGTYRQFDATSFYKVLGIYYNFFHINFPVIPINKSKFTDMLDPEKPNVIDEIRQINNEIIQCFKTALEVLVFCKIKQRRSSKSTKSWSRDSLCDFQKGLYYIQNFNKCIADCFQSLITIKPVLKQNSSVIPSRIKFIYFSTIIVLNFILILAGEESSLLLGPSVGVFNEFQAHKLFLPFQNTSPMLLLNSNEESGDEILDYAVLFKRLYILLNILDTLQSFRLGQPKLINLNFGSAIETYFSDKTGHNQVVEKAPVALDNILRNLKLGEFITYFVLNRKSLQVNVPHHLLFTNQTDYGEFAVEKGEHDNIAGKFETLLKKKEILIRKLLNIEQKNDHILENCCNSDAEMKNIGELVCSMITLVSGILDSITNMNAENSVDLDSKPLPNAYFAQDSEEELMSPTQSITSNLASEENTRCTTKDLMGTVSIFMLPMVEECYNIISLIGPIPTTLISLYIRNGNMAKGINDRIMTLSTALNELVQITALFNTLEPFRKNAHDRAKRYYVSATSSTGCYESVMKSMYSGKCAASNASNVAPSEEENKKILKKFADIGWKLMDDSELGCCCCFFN
Procedure: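 Universal 'all 10-mer' protein binding microarrays (Agilent AMADID 015681) probed with GST-tagged S. cerevisiae TFs (full-length or DBD) made by in vitro transcription/translation (PURExpress), about 100-200 nM. Bound TF was detected with fluorescent anti-GST. Each ungapped 8-mer (which stands for itself and its reverse complement) is scored by the PBM enrichment score (E-score), a modified Wilcoxon-Mann-Whitney statistic from -0.5 to +0.5, computed with the Universal PBM Analysis Suite. Scale: above 0.35 generally sequence-specific binding.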

| Sequence | PBM E-score |
| --- | --- |
| AATTAGTC | 0.212 |
| GCTGCTCA | -0.11 |
| ACTCCTCC | -0.182 |
| CTGATTTA | 0.156 |
| ATAATTCA | 0.241 |
| AAAGATTA | 0.203 |
| CATTCTGC | 0.09 |
| GATATTCC | 0.417 |
| GAGTTAAA | 0.0599 |
| CATCCTGC | -0.163 |
| CTTTTGGC | -0.0369 |
| TATCTCAA | 0.32 |
| AAATTTGG | 0.0261 |
| TAGCTTGA | -0.0114 |
| CTATTGAG | -0.0501 |
| GTTCCGAA | 0.29 |
| ACATGATA | 0.32 |
| TCCATACA | 0.0807 |
| CGCATAAA | 0.297 |
| GCTGCCCA | -0.153 |
| CCATACGA | 0.0671 |
| CGGACAAA | 0.297 |
| AACAAACC | 0.105 |
| GGGAAATA | 0.137 |
| TCATAACA | 0.23 |

| Sequence | PBM E-score |
| --- | --- |
| CTGTTGCC | -0.136 |
| AGGTCAGG | -0.233 |
| GAACATCC | 0.303 |
| ATACAAGC | 0.209 |
| AGTATTTC | 0.34 |
| AATCCGCA | 0.119 |
| AAACGATA | 0.213 |
| TCCCTACA | -0.0308 |
| TTCCACAA | 0.314 |
| GCTATTCC | -0.0267 |
| CGAGACCC | -0.167 |
| CTGGTGCA | -0.31 |
| AACAACTA | 0.147 |
| ACCACCGC | -0.197 |
| CCGTCGCC | -0.247 |
| CGATATTC | 0.123 |
| CTTTAAAA | 0.2 |
| CTGGCAGA | -0.00651 |
| ACAATAAA | 0.14 |
| AGATAAAC | 0.216 |
| CTCGTCTA | -0.0771 |
| AACTACCC | 0.0868 |
| ATGCCTAC | -0.0813 |
| CGATAATA | 0.0851 |
| GAAATCTC | -0.0338 |

| Sequence | PBM E-score |
| --- | --- |
| GAAGGCCC | -0.223 |
| CTCCGTTC | -0.0235 |
| GATAAAAA | 0.278 |
| CATTTATC | 0.278 |
| GCCGGAAA | 0.302 |
| ATTAATGA | 0.354 |
| CATTAACA | 0.139 |
| GAGCCAAA | -0.113 |
| TCGTCCAA | 0.0311 |
| CATACAAA | 0.246 |
| CAACCGAC | 0.107 |
| AATTTAGT | 0.241 |
| ATTAGAGA | 0.115 |
| GATCTTCC | 0.33 |
| AAAGATAA | 0.299 |
| CTTCGTAC | -0.103 |
| ACTATTCG | 0.177 |
| GATCGACC | 0.0146 |
| AGTAGACT | -0.0063 |
| GAATATGA | 0.203 |
| AATCGGGG | -0.125 |
| CTCAGAGC | -0.191 |
| AATTTAGG | 0.229 |
| GAGAACTA | 0.101 |
| GGGAATCA | 0.0407 |

| Sequence | PBM E-score |
| --- | --- |
| GGAAGAAC | 0.461 |
| GTTTGATA | 0.177 |
| ACGGATAA | 0.276 |
| GTCGCGAC | 0.234 |
| AAATAACG | 0.232 |
| ATGACGCA | -0.0224 |
| ACTGCCAT | 0.00233 |
| AGGATACT | -0.0125 |
| ATTAACTA | 0.181 |
| AAAAACCG | 0.134 |
| AAATTTAT | 0.228 |
| ACAGGTAC | -0.0953 |
| ACGTATAC | 0.181 |
| CGGAGAAA | 0.39 |
| CTCCACAA | 0.0525 |
| GCTAATTA | 0.175 |
| ACAGCTAG | -0.105 |
| CAATTATG | 0.08 |
| ATCATTTC | 0.258 |
| ATATTGAG | 0.259 |
| ATCCGGAA | 0.403 |
| ATAATTTA | 0.338 |
| ACGTTACT | 0.0376 |
| CATTCTCC | 0.0353 |
| CGGAGAAG | -0.166 |

| Sequence | PBM E-score |
| --- | --- |
| AGGAAGAA | 0.36 |
| GATACCCA | 0.0285 |
| TACACTAA | 0.0217 |
| GGGGAACA | 0.00453 |
| CAGATATG | -0.0501 |
| TATCACCA | 0.0892 |
| AGTAGTTC | 0.307 |
| AAGGAAAT | 0.185 |
| CCCACCTC | -0.244 |
| ATGATAAA | 0.238 |
| ATGTTCAG | -0.137 |
| AAATTGAT | 0.336 |
| TAAATTAA | 0.283 |
| CTTAATGA | -0.0192 |
| ATTAACAA | 0.382 |
| ATTTTTTG | 0.274 |
| CAATGATC | 0.0568 |
| GATCTATA | 0.157 |
| ATTTACCG | 0.132 |
| GTTGCAAA | 0.231 |
| AGAACTAT | 0.275 |
| TATTGGCA | 0.0828 |
| TGATAACA | 0.176 |
| AACATAAT | 0.295 |
| TGAATAAA | 0.195 |

| Sequence | PBM E-score |
| --- | --- |
| CCGGAATC | -0.0781 |
| AAAGCTAG | 0.103 |
| AACTTATA | 0.353 |
| GAATATAA | 0.131 |
| CGATTAAA | 0.174 |
| CCTTTGCA | 0.0151 |
| AAAATGGA | 0.197 |
| CATTTCCG | 0.12 |
| GGTGAATA | 0.127 |
| CTGTTCTA | -0.094 |
| AATGATTA | 0.251 |
| ATCTATCA | 0.302 |
| ACGACGTA | 0.0878 |
| GATATTCA | 0.12 |
| CCCGGGAC | -0.322 |
| AACGGCTC | -0.0166 |
| GATAAAGA | 0.154 |
| ACTATCAT | 0.242 |
| GCGGAAGA | 0.236 |
| CGCAAGCC | 0.0476 |
| AATCACCA | 0.295 |
| ACAGTCGT | -0.164 |
| TACCTTGA | 0.0473 |
| AGAATGGA | 0.0873 |
| TCCTCGAA | 0.126 |

| Sequence | PBM E-score |
| --- | --- |
| AGGACAAC | 0.0906 |
| ATTGTTTG | 0.118 |
| AAATAATT | 0.388 |
| CCGAAGTC | -0.0348 |
| AGGAGCGG | -0.359 |
| ATTAGATA | 0.222 |
| TAATATCA | 0.319 |
| ATAAACAT | 0.289 |
| AAAGATCG | -0.0193 |
| GAATTCTA | 0.176 |
| AATATTTC | 0.34 |
| AGCTGACA | -0.103 |
| ACCCTACT | 0.0025 |
| AAAATCTG | 0.235 |
| ATCCATAG | -0.0877 |
| CCCATCCC | -0.23 |
| CAAATATG | 0.0991 |
| CTGGAAAA | 0.377 |
| CGGCTATA | -0.0713 |
| ACCGGTCA | -0.2 |
| GAGTAATC | 0.132 |
| ATAATCTC | 0.293 |
| AACAACTT | 0.291 |
